# According to paper PMC11006913:
# Where a chain is given by its changes, count along the chain named.
# Key:
# Test in all cases: PBM; 200 nM protein, PBS
# Conditions in all cases: dsDNA, one strand shown
# [1] = biological target: T1, VENTX (Homo sapiens, UniProt O95231 78-163, R121Q)
# T1 sequence: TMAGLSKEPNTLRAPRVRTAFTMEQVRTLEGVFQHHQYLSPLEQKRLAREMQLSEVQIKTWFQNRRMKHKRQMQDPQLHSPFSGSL
# [2] = biological target: T2, VENTX (Homo sapiens, UniProt O95231 78-163)
# T2 sequence: T1 sequence with Q44R
# [3] = biological target: T3, VENTX (Homo sapiens, UniProt O95231 78-163, Y115F)
# T3 sequence: T1 sequence with Y38F, Q44R
Sequence,binding signal [1],binding signal [2],binding signal [3]
CTACCCGC,"8.06 upbm affinity estimate (log intensity, higher = more binding, comparable within an allelic series)","8.07 upbm affinity estimate (log intensity, higher = more binding, comparable within an allelic series)","8.08 upbm affinity estimate (log intensity, higher = more binding, comparable within an allelic series)"
GTTAATAA,"10.8 upbm affinity estimate (log intensity, higher = more binding, comparable within an allelic series)","11.2 upbm affinity estimate (log intensity, higher = more binding, comparable within an allelic series)","10.6 upbm affinity estimate (log intensity, higher = more binding, comparable within an allelic series)"
ACCTATTA,"11.4 upbm affinity estimate (log intensity, higher = more binding, comparable within an allelic series)","12 upbm affinity estimate (log intensity, higher = more binding, comparable within an allelic series)","11.1 upbm affinity estimate (log intensity, higher = more binding, comparable within an allelic series)"
CACTGCGC,"8.04 upbm affinity estimate (log intensity, higher = more binding, comparable within an allelic series)","8.14 upbm affinity estimate (log intensity, higher = more binding, comparable within an allelic series)","8.18 upbm affinity estimate (log intensity, higher = more binding, comparable within an allelic series)"
CTCGGACC,"8.07 upbm affinity estimate (log intensity, higher = more binding, comparable within an allelic series)","8.13 upbm affinity estimate (log intensity, higher = more binding, comparable within an allelic series)","8.15 upbm affinity estimate (log intensity, higher = more binding, comparable within an allelic series)"
AATCCATT,"10.1 upbm affinity estimate (log intensity, higher = more binding, comparable within an allelic series)","10.5 upbm affinity estimate (log intensity, higher = more binding, comparable within an allelic series)","9.94 upbm affinity estimate (log intensity, higher = more binding, comparable within an allelic series)"
CTAATGGC,"12 upbm affinity estimate (log intensity, higher = more binding, comparable within an allelic series)","12.7 upbm affinity estimate (log intensity, higher = more binding, comparable within an allelic series)","11.8 upbm affinity estimate (log intensity, higher = more binding, comparable within an allelic series)"
AAATTCGT,"9.56 upbm affinity estimate (log intensity, higher = more binding, comparable within an allelic series)","9.96 upbm affinity estimate (log intensity, higher = more binding, comparable within an allelic series)","9.72 upbm affinity estimate (log intensity, higher = more binding, comparable within an allelic series)"
AAACTAAT,"11 upbm affinity estimate (log intensity, higher = more binding, comparable within an allelic series)","11.7 upbm affinity estimate (log intensity, higher = more binding, comparable within an allelic series)","11 upbm affinity estimate (log intensity, higher = more binding, comparable within an allelic series)"
TTACATAA,"9.95 upbm affinity estimate (log intensity, higher = more binding, comparable within an allelic series)","10.4 upbm affinity estimate (log intensity, higher = more binding, comparable within an allelic series)","9.97 upbm affinity estimate (log intensity, higher = more binding, comparable within an allelic series)"
ACTATTTA,"10.1 upbm affinity estimate (log intensity, higher = more binding, comparable within an allelic series)","10.6 upbm affinity estimate (log intensity, higher = more binding, comparable within an allelic series)","10.1 upbm affinity estimate (log intensity, higher = more binding, comparable within an allelic series)"
GCCAGGCA,"8.27 upbm affinity estimate (log intensity, higher = more binding, comparable within an allelic series)","8.55 upbm affinity estimate (log intensity, higher = more binding, comparable within an allelic series)","8.35 upbm affinity estimate (log intensity, higher = more binding, comparable within an allelic series)"
CGATTAAC,"11.4 upbm affinity estimate (log intensity, higher = more binding, comparable within an allelic series)","12.4 upbm affinity estimate (log intensity, higher = more binding, comparable within an allelic series)","11.3 upbm affinity estimate (log intensity, higher = more binding, comparable within an allelic series)"
TACATATA,"9.51 upbm affinity estimate (log intensity, higher = more binding, comparable within an allelic series)","9.59 upbm affinity estimate (log intensity, higher = more binding, comparable within an allelic series)","9.49 upbm affinity estimate (log intensity, higher = more binding, comparable within an allelic series)"
CGGGCGCC,"8.04 upbm affinity estimate (log intensity, higher = more binding, comparable within an allelic series)","8.22 upbm affinity estimate (log intensity, higher = more binding, comparable within an allelic series)","8.23 upbm affinity estimate (log intensity, higher = more binding, comparable within an allelic series)"
AATATTTG,"9.84 upbm affinity estimate (log intensity, higher = more binding, comparable within an allelic series)","10 upbm affinity estimate (log intensity, higher = more binding, comparable within an allelic series)","9.7 upbm affinity estimate (log intensity, higher = more binding, comparable within an allelic series)"
